FLuc counter – qHTS profiling assay for firefly luciferase inhibitor/activator using purifed enzyme and Km concentrations of substrates (counterscreen for miR-21 project) | Luciferin 4-monooxygenase (Photinus pyralis), P08659 | purified FLuc, Km substrates, luminescence inhibition | Potency, µM (doses to about 57.5 µM), for inactives: at the highest dose activity change, negative = inhibition, usual class: inhibitors | 6.9% of 360,000 active | AID 588342, 2011;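 also: plate controls were vehicle for no effect and reference inhibitor for full effect; nearly all actives have a fitted effect of over 55% in size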
Target sequence (P08659 whole entry, looked up): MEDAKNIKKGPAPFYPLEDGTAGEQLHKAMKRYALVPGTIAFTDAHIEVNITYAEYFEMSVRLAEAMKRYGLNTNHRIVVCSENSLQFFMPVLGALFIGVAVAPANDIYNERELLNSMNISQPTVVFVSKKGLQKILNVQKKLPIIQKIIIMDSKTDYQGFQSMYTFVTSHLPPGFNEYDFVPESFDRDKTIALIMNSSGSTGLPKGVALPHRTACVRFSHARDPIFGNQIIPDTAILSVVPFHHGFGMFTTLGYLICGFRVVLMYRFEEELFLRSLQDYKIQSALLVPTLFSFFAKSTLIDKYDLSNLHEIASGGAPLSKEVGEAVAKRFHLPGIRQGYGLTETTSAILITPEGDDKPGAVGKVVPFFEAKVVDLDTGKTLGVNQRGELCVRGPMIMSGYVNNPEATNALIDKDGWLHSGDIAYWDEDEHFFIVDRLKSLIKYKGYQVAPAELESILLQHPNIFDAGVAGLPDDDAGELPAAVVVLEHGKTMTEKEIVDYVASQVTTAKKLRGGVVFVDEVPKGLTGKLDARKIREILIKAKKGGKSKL
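Biochemical qHTS of compounds, final roughly 60 µM downward over six points, against 10 nM purified firefly luciferase using Km concentrations of substrates (10 uM D-luciferin, 10 uM ATP) in Tris acetate pH 7.5 buffer; luminescence output.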
ELG1 genotoxic – qHTS screen for small molecules that induce genotoxicity in human embryonic kidney (HEK293T) cells expressing luciferase-tagged ELG1 | HEK293T ELG1-luciferase reporter, luminescence, 16 h | Potency, µM (series often up to 46 µM), without a hit: at the highest dose activity change, positive = activation, usual class: activators | 1.3% of 330,000 active | AID 504466, 2011; also: % of control where 0% means no effect; nearly all actives have a fitted effect of over 60% in size
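Step 1: seed 2,000 HEK293T ELG1-luciferase cells per well. Step 2: add compound or DMSO, incubate 16 hr at 37 °C. Step 3: ONE-Glo, 30 min at room temperature, read luminescence.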
Rab9 promoter act – qHTS Assay for Rab9 Promoter Activators; Huh7 Rab9 promoter-luciferase reporter, luminescence, 24 h; Potency, µM (top dose mostly 9.22 µM), for the others: at the top dose activation, negative = inhibition, usual class: activators; 2.8% of 320,000 active; AID 485297, 2010; also: % of control where 0% means no effect; nearly all actives have a fitted effect of over 60% in size
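Using Huh7 cells stably transfected with Rab9 promoter–luciferase, compounds were incubated 24 h at 37 °C, 5% CO2; luciferase luminescence was read 10 min after reagent addition.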
NPC1 prom act – qHTS Assay for NPC1 Promoter Activators; Huh7 NPC1 promoter luciferase reporter, 24 h; Potency, µM (doses to about 9.22 µM), inactives show at the highest dose activation, usual class: activators; 2.4% of 320,000 active; AID 485313, 2010; also: % of control where 0% means no effect; nearly all actives have a fitted effect of over 60% in size
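Huh7 reporter cells (NPC1 promoter driving luciferase) are dosed with compound for 24 h at 37 °C, 5% CO2; luciferase detection reagent is then added and luminescence measured after 10 min at ambient temperature.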
ELG1 DNA repair – qHTS screen for small molecules that inhibit ELG1-dependent DNA repair in human embryonic kidney (HEK293T) cells expressing luciferase-tagged ELG1. HEK293T ELG1-luciferase reporter, luminescence, 16 h; DNA damage induced by 5-fluorouridine. Potency, µM (highest dose often 46.1 µM), for inactives: at the top dose activity change, negative = inhibition, hits mostly inhibitors. 2.3% of 330,000 active; also: % is scaled to controls: 0 for no effect and ±100 for the full control effect; nearly all actives have a fitted effect of over 55% in size
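Cells (2,000 per well) received 5-fluorouridine plus test compound or DMSO and were incubated 16 hr at 37 °C, 5% CO2. Luciferase activity was read by luminescence 30 min after ONE-Glo addition; signal suppression marked inhibition of damage-induced ELG1 function.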
SMN2 splice up – qHTS Assay for Enhancers of SMN2 Splice Variant Expression. HEK293 SMN2-luciferase splicing reporter, luminescence, 30-36 h. Potency, µM (titrated, usually from 46.1 µM), inactives show at the top dose activity change, positive = activation, most hits filed as activators. 2.8% of 210,000 active; also: % of control where 0% means no effect; nearly all actives have a fitted effect of over 55% in size
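HEK293 cells carry an SMN2 minigene-luciferase reporter in which exon 7 inclusion puts luciferase in frame. Cells were seeded at 2000 cells/well, attached for 10-12 hours, then exposed to compounds for 30-36 hours at 37C before ONE-Glo luminescence.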
The depositor's hits bear a star; ? = inconclusive; nt = no result shown; [ ] = dose if it differs, or a comment. Hits are enriched below; roughly 9.2% of the tested compounds scored in any of these assays. Calls follow the shape of the dose curve; as a rule, active = well fitted curve in the direction sought with a large enough effect; inconclusive = small, poorly fitted or top-dose-only effect, or another doubt; inactive = no such curve, though single readings can be large; an effect the other way counts as inactive or inconclusive. Potency is read from the fitted curve at half-maximal effect.

SMILES | FLuc counter | ELG1 genotoxic | Rab9 promoter act | NPC1 prom act | ELG1 DNA repair | SMN2 splice up
O=C(NC1CC1)c1cc2ccccc2o1 | ? | 10.9% | 11.1% | 11.5% | 11.5% | nt
COc1ccccc1S(=O)(=O)Cc1ccc(C(=O)N2CCN(c3cccc(Cl)c3)CC2)o1 | ? | 4.1% | -16.1% | -27.7% | 11.6µM* | -4.2%
CCOc1cc(-c2nc(-c3ccc(-c4ccccc4)nc3OCC)no2)cc(OCC)c1OCC | -5.5% | nt | nt | nt | nt | 4.8%
Brc1ccc(-c2nnc(-c3ccco3)o2)cc1 | 8.49µM* | ? | 3.98µM* | 3.16µM* | ? | nt
CSc1cccc(NC(=O)c2[nH]c(C)c(C(C)=O)c2C)c1 | 16.9µM* | 23.1µM* | ? | ? | ? | nt
CC(OC(=O)c1ccccc1C(=O)N(C)c1ccccc1)C(=O)Nc1ccc(C(N)=O)cc1 (stereo not given) | -1.7% | 1.7% | 1.9% | 6.5% | 13.2% | nt
Cc1cccc(Nc2nc(-c3sc(C)nc3C)cs2)c1 | 19µM* | ? | ? | ? | ? | nt
Cc1ccc(NCCC(=O)c2cccs2)cc1Cl | ? | 20.6µM* | 1.4% | 8.5% | ? | 5.3%
O=C(CCn1c(=O)c2cccn2c2cccnc21)N1CCN(c2cccc(Cl)c2)CC1 | 1.7% | -8.9% | -3.0% | 1.4% | ? | nt
O=C(OCCN1CCOCC1)c1ccc(Cl)cc1Cl | 23.9µM* | 9.2% | -1.5% | 1.1% | 7.4% | nt
O=C1CCN(Cc2ccccc2)CCN1CCOc1ccccc1 | 23.9µM* | 13.8% | 3.55µM* | ? | ? | nt
Cc1ccc(N=Nc2c(O)c3ccccc3[nH]c2=O)c(S(=O)(=O)N(C)C)c1 | 1.35µM* | ? | 23.0% | 7.0% | 0.0% | -2.4%[9.22 µM]
CC1(C)CC(=O)c2cnc(N3CCN(c4ccccc4)CC3)nc2C1 | -13.3% | -5.7% | -8.0% | -4.5% | -1.6% | -55.2%
Cc1cc(Cl)ccc1NC(=O)CSc1nnc(-c2ccncc2)n1Cc1ccco1 | 0.6% | -5.4% | 1.4% | -0.1% | ? | -14.9%
COc1ccccc1-n1c(-c2ccccc2)c[n+]2c1CCc1ccccc1-2 | 1.6% | -14.5% | -45.0% | -42.3% | 3.26µM* | -58.7%
COc1ccc(-c2[nH]ncc2/C=N\NC(=O)c2cccs2)cc1OC | 19µM* | 0.9% | -2.7% | 1.5% | 0.0% | nt
CCc1ccc(C(=O)N/N=C/c2ccc(Cl)cc2Cl)nc1 | 7.57µM* | 6.0% | 22.5% | 10.0% | ? | 26.0%
CCOc1ccc2nc(Cl)c(C3CC(c4ccc(C)cc4)=NN3C(=O)CCCC(=O)O)cc2c1 (stereo not given) | -18.0% | nt | nt | nt | nt | 6.9%
CCCCn1c(=O)[nH]c2nc3cc(N)ccc3nc2c1=O | -26.4% | 17.3% | 3.16µM* | ? | ? | ?
CC(NCC(O)COCCC12CC3CC(CC(C3)C1)C2)c1ccccc1 (stereo not given) | 0.6% | -6.8% | -22.7% | -0.3% | 0.1% | -43.5%
Nc1ccccc1C(=O)N=Nc1[nH]c(N)c2ccccc12 | 3.79µM* | ? | 2.82µM* | 3.55µM* | ? | 17.8µM*
Cc1nc2ccccc2c2oc(C(=O)NCCN3CCCCC3C)cc12 (stereo not given) | 5.2% | 8.0% | 0.0% | -1.3% | -3.2% | 5.4%
COc1cc(-c2cc(C(=O)NCc3ccco3)c3ccccc3n2)cc(OC)c1OC | -2.2% | -22.4% | -1.4% | -3.9% | 13µM* | nt
CCN(CC)c1ccc(NS(=O)(=O)c2ccc(OC)cc2)cc1 | 3.5% | -6.2% | -8.1% | -5.0% | ? | -51.1%
CC(C)C(=O)N1CCN(c2ccc(NC(=O)c3ccc([N+](=O)[O-])o3)cc2Cl)CC1 | 1.1% | -12.0% | -39.5% | -11.8% | -0.5% | -0.9%
CCOC(=O)c1cc2occc2n1CC(=O)N1CCCc2ccccc21 | -1.3% | -3.3% | 2.3% | 5.7% | -24.4% | -8.4%

High-throughput results deposited in PubChem BioAssay by National Center for Advancing Translational Sciences (NCATS).
